Measurements: PubChem BioAssay AID1159580 (chemical genetic matrix, 2015)
Several values for one entry are separate records, joined by “and”; a condition that tells them apart may be missing. Equal values may be shown once. In all, about 5,500 compounds went through this assay and about 2,000 (36%) were called active. Not shown: some 18% with an inconclusive outcome. Rule as the data show it: active = normalized growth mostly below about 0.91 (no sharp cut-off); inconclusive = no clear call, values can overlap the other calls; inactive = mostly above about 0.92. The list shows a part of the results.

Experiment: chemical genetic growth profiling, strain panel (AID 1159580);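 also: tested at 20 µM; growth read once vehicle control cultures reached saturation at 30 °C; 1 = growth at the plate median or of vehicle wells; lower values mean less growth of the strain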
Details: growth OD

Measured: normalized growth

NCCSSCCN
inactive: S. cerevisiae deletion strains, locus YKL009W, strain mrt4, active compounds read low 1.03 | S. cerevisiae deletion strains, locus YKL068W, active compounds read low 1.01 | S. cerevisiae deletion strains, locus YKL085W, strain MDH1 (second series), active compounds read low 1.01 | S. cerevisiae deletion strains, locus YKL085W, strain MDH1, active compounds read low 1.01 | S. cerevisiae deletion strains, locus YKL160W, strain elf1, active compounds read low 0.995 | S. cerevisiae deletion strains, locus YKL190W, strain CNB1, active compounds read low 1.01 | S. cerevisiae deletion strains, locus YKR001C, strain vps1, active compounds read low 1.02 | S. cerevisiae deletion strains, locus YKR026C, strain gcn3, active compounds read low 0.993 | S. cerevisiae deletion strains, locus YKR091W, strain srl3, active compounds read low 0.993 | S. cerevisiae deletion strains, locus YLL001W, strain dnm1, active compounds read low 0.978 | S. cerevisiae deletion strains, locus YLL026W, active compounds read low 0.989 | S. cerevisiae deletion strains, locus YLL041C, strain sdh2, active compounds read low 0.997 | S. cerevisiae deletion strains, locus YLR027C, strain aat2, active compounds read low 0.99 | S. cerevisiae deletion strains, locus YLR039C, strain RIC1, active compounds read low 1.02 | S. cerevisiae deletion strains, locus YLR058C, strain SHM2, active compounds read low 1.01 | S. cerevisiae deletion strains, locus YLR102C, strain apc9, active compounds read low 0.994 | S. cerevisiae deletion strains, locus YLR113W, strain HOG1, active compounds read low 1.05 | S. cerevisiae deletion strains, locus YLR221C, strain rsa3, active compounds read low 0.998 | S. cerevisiae deletion strains, locus YLR258W, strain gsy2, active compounds read low 0.996 | S. cerevisiae deletion strains, locus YLR262C, strain YPT6 (second series), active compounds read low 0.994 | S. cerevisiae deletion strains, locus YLR262C, strain YPT6, active compounds read low 1.02 | S. cerevisiae deletion strains, locus YLR268W, strain sec22, active compounds read low 1.05 | S. cerevisiae deletion strains, locus YLR320W, strain mms22, active compounds read low 1 | S. cerevisiae deletion strains, locus YLR330W, strain CHS5, active compounds read low 1.01 | S. cerevisiae deletion strains, locus YLR342W, strain FKS1 (second series), active compounds read low 1 | S. cerevisiae deletion strains, locus YLR342W, strain FKS1, active compounds read low 0.983 | S. cerevisiae deletion strains, locus YLR357W, strain rsc2, active compounds read low 0.979 | S. cerevisiae deletion strains, locus YLR370C, strain arc18, active compounds read low 0.993 | S. cerevisiae deletion strains, locus YLR371W, strain rom2, active compounds read low 1.01 | S. cerevisiae deletion strains, locus YLR384C, strain iki3, active compounds read low 0.987 | S. cerevisiae deletion strains, locus YLR418C, strain cdc73, active compounds read low 0.999 | S. cerevisiae deletion strains, locus YML016C, strain PPZ1, active compounds read low 1 | S. cerevisiae deletion strains, locus YML032C, strain rad52, active compounds read low 1.03 | S. cerevisiae deletion strains, locus YML120C, strain ndi1, active compounds read low 0.995 | S. cerevisiae deletion strains, locus YML124C, strain tub3, active compounds read low 1 | S. cerevisiae deletion strains, locus YMR058W, strain fet3, active compounds read low 1 | S. cerevisiae deletion strains, locus YMR078C, strain ctf18, active compounds read low 1.01 | S. cerevisiae deletion strains, locus YMR125W, strain sto1, active compounds read low 1 | S. cerevisiae deletion strains, locus YMR129W, active compounds read low 1 | S. cerevisiae deletion strains, locus YMR205C, strain PFK2, active compounds read low 0.992 | S. cerevisiae deletion strains, locus YMR223W, strain ubp8, active compounds read low 0.981 | S. cerevisiae deletion strains, locus YMR231W, strain pep5, active compounds read low 1 | S. cerevisiae deletion strains, locus YMR263W, strain SAP30, active compounds read low 1.03 and 1 | S. cerevisiae deletion strains, locus YMR307W, strain GAS1, active compounds read low 0.996 | S. cerevisiae deletion strains, locus YNL067W, strain RPL9B, active compounds read low 1.03 | S. cerevisiae deletion strains, locus YNL071W, strain lat1, active compounds read low 1 | S. cerevisiae deletion strains, locus YNL128W, strain TEP1, active compounds read low 1.02 and 1 | S. cerevisiae deletion strains, locus YNL153C, strain GIM3, active compounds read low 1.03 | S. cerevisiae deletion strains, locus YNL175C, strain NOP13, active compounds read low 1 | S. cerevisiae deletion strains, locus YNL183C, strain NPR1, active compounds read low 1 | S. cerevisiae deletion strains, locus YNL197C, strain WHI3, active compounds read low 1.02 | S. cerevisiae deletion strains, locus YNL209W, strain ssb2, active compounds read low 1 | S. cerevisiae deletion strains, locus YNL224C, strain SQS1, active compounds read low 1 | S. cerevisiae deletion strains, locus YNL233W, strain BNI4, active compounds read low 1.02 | S. cerevisiae deletion strains, locus YNL248C, strain rpa49, active compounds read low 0.998 | S. cerevisiae deletion strains, locus YNL250W, strain rad50, active compounds read low 0.999 | S. cerevisiae deletion strains, locus YNL271C, strain bni1, active compounds read low 1.01 | S. cerevisiae deletion strains, locus YNL298W, strain CLA4, active compounds read low 1 | S. cerevisiae deletion strains, locus YNL307C, strain MCK1, active compounds read low 1.01 | S. cerevisiae deletion strains, locus YNL322C, strain KRE1 (second series), active compounds read low 0.998 | S. cerevisiae deletion strains, locus YNL322C, strain KRE1, active compounds read low 1.01 and 0.988 | S. cerevisiae deletion strains, locus YNR049C, strain mso1, active compounds read low 1 | S. cerevisiae deletion strains, locus YNR052C, strain pop2, active compounds read low 1 | S. cerevisiae deletion strains, locus YOL006C, strain TOP1, active compounds read low 1.08 | S. cerevisiae deletion strains, locus YOL012C, strain htz1 0.933 | S. cerevisiae deletion strains, locus YOL147C, strain pex11, active compounds read low 1 | S. cerevisiae deletion strains, locus YOR001W, strain rrp6, active compounds read low 0.989 | S. cerevisiae deletion strains, locus YOR061W, strain CKA2, active compounds read low 1.01 | S. cerevisiae deletion strains, locus YOR069W, strain VPS5, active compounds read low 1.01 | S. cerevisiae deletion strains, locus YOR070C, strain gyp1, active compounds read low 0.999 | S. cerevisiae deletion strains, locus YOR080W, strain dia2, active compounds read low 1 | S. cerevisiae deletion strains, locus YOR083W, strain WHI5 (second series), active compounds read low 1.01 | S. cerevisiae deletion strains, locus YOR083W, strain WHI5, active compounds read low 0.99 | S. cerevisiae deletion strains, locus YOR106W, strain vam3, active compounds read low 0.985 | S. cerevisiae deletion strains, locus YOR136W, strain idh2, active compounds read low 0.991 | S. cerevisiae deletion strains, locus YOR144C, strain elg1, active compounds read low 1.01 | S. cerevisiae deletion strains, locus YOR184W, strain ser1, active compounds read low 0.966 | S. cerevisiae deletion strains, locus YOR231W, strain MKK1, active compounds read low 1.09 | S. cerevisiae deletion strains, locus YOR265W, strain rbl2, active compounds read low 0.993 | S. cerevisiae deletion strains, locus YOR270C, strain vph1, active compounds read low 1.02 | S. cerevisiae deletion strains, locus YOR290C, strain snf2, active compounds read low 1.01 | S. cerevisiae deletion strains, locus YOR316C, strain cot1, active compounds read low 1.01 | S. cerevisiae deletion strains, locus YPL051W, strain arl3, active compounds read low 0.982 | S. cerevisiae deletion strains, locus YPL055C, strain LGE1, active compounds read low 0.994 | S. cerevisiae deletion strains, locus YPL078C, strain atp4, active compounds read low 0.998 | S. cerevisiae deletion strains, locus YPL106C, strain sse1, active compounds read low 0.984 | S. cerevisiae deletion strains, locus YPL240C, strain hsp82, active compounds read low 0.991 | S. cerevisiae deletion strains, locus YPL241C, strain CIN2, active compounds read low 1.01 | S. cerevisiae deletion strains, locus YPL256C, strain CLN2, active compounds read low 1.07 | S. cerevisiae deletion strains, locus YPR119W, strain clb2, active compounds read low 1.01 | S. cerevisiae deletion strains, locus YPR141C, strain kar3, active compounds read low 0.997 | S. cerevisiae deletion strains, locus YPR163C, strain tif3, active compounds read low 1.01 | S. cerevisiae deletion strains, locus YPR167C, strain met16, active compounds read low 1 | S. cerevisiae deletion strains, strain wtn01, active compounds read low 1.03 | S. cerevisiae strains, strain wild type, active compounds read low 1.01
